Tests used:
Conditions in all cases: concentration: 1 μM, replicates: in singlicate; n = 1
TLK1 = system: TLK1
TLK2 = system: TLK2
TNIK = system: TNIK
TNK1 = system: TNK1
TNK2 = system: TNK2
TNNI3K = system: TNNI3K
TRKA = system: T1, TRKA
T1 construct: gene NTRK1

TRKB = system: TRKB
TRKC = system: T2, TRKC
T2 construct: gene NTRK3

TRPM6 = system: TRPM6
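Note: KINOMEscan kinase panel screen.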

Structure (SMILES)	%Inh (TLK1) [%]	%Inh (TLK2) [%]	%Inh (TNIK) [%]	%Inh (TNK1) [%]	%Inh (TNK2) [%]	%Inh (TNNI3K) [%]	%Inh (TRKA) [%]	%Inh (TRKB) [%]	%Inh (TRKC) [%]	%Inh (TRPM6) [%]
O=c1cc(N2CCOCC2)nc2n(Cc3cccc(Cl)c3Cl)c3ccccc3n12 [GSK2299009]	2	0	1	6	9	17	18	0	0	36
COc1cccc(NC(=O)Nc2ccc(C)c(-c3ccc(C(=O)Nc4ccncc4)cc3)c2)c1 [GSK1398474]	11	0	0	10	16	20	4	0	2	31
COC(=O)c1cccc(NC(=O)NC2CCN(c3ccnc(Nc4ccc(F)cc4)n3)C2)c1 (centres unmarked) [GSK1379725]	0	0	0	0	17	2	9	58	82	0
COc1ccc2cc(-c3nc(-c4ccccc4C(C)C)[nH]c3-c3ccncc3)ccc2c1 [SB-660566]	0	0	0	32	14	15	0	13	1	18
Cc1ccc(-c2nc(Nc3ccncc3)c3ccccc3n2)s1 [GSK189015]	0	0	8	29	19	14	44	0	0	15
CS(=O)(=O)Cc1ccc(Nc2nccc(-c3c(-c4cccc(NC(=O)C5CCCCC5)c4)nn4ncccc34)n2)cc1 [GSK350559]	16	0	0	29	13	0	39	16	27	0
Nc1ncnc2occ(-c3ccc4c(c3)CCN4C(=O)Cc3cc(F)ccc3F)c12 [GSK2645446]	0	0	0	0	0	0	9	0	0	0
CCn1c(-c2ccccc2)nc2cnccc21 [SB-733416]	0	0	0	31	17	16	0	0	25	0
Cc1ccc(NC(=O)Nc2ccc(Cl)cc2)cc1-c1ccc(C(=O)Nc2ccncc2)cc1 [GSK1398472]	0	0	0	0	16	25	0	0	9	14
Nc1cccc(-c2ccc3c(N)n[nH]c3c2)n1 [GSK2192730]	33	21	24	0	0	0	0	0	0	18
COc1cccc(CNC(=O)NC2CCN(c3ccnc(Nc4ccc(F)cc4)n3)C2)c1 (centres unmarked) [GSK1379723]	0	0	0	0	16	4	0	0	5	0
O=C(Nc1n[nH]c2nc(-c3cccs3)c(Br)cc12)C1CC1 [SB-735297]	5	0	17	33	0	98.6	6	41	17	18
Fc1ccc(-c2nc3n(c2-c2ccncc2)CCS3)cc1 [GI98581]	0	0	18	0	11	2	11	0	17	23
Cc1cccc2c(-c3ccncn3)c(-c3ccc(F)cc3)nn12 [GW515532]	6	0	8	0	0	0	2	0	7	0
CSc1ccc(-c2nc3n(c2-c2ccncc2)CCC3)cc1 [SKF-105561]	31	0	7	0	0	49	0	4	46	0
Cn1cncc1C(=O)NC1CCN(c2ccnc(Nc3ccc(F)cc3)n2)C1 (centres unmarked) [GSK1379717]	18	0	0	0	10	0	0	17	48	31
Cc1ccccc1Cn1ccn2c(=O)cc(N3CCOCC3)nc12 [GSK2269905]	0	0	0	6	32	4	0	0	0	2

— paper PMC5540273 (PLoS ONE, 2017)
